High-throughput results from PubChem.
Sampled rows, rich in hits. Any-hit rate of the full collection: about 7.1%.
MCF10A rereplic: induces DNA re-replication in MCF 10a normal breast cells | MCF 10A DNA re-replication, Hoechst nuclear intensity, 48 h | Potency, µM (doses to about 46.1 µM), for the others: at the top dose activity, positive = re-replication, actives largely listed as activators | 350,000 tested, 2.9% active; note: % of control where 0% means no effect; nearly all actives have a fitted effect of over 50% in size
ELG1 genotoxic: inducers of genotoxicity in HEK293T ELG1-luciferase cells. HEK293T ELG1-luciferase reporter, luminescence, 16 h. Potency, µM (highest dose often 46 µM), inactives show at the top dose activity change, positive = activation, usual class: activators. 330,000 tested, 1.3% active. AID 504466; note: % of control where 0% means no effect; nearly all actives have a fitted effect of over 60% in size
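16 hr compound incubation (37 °C, 5% CO2) of HEK293T cells carrying luciferase-tagged ELG1; luciferase then measured by ONE-Glo luminescence after 30 min at RT.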
p53 reactivation: mutant p53 re-activation in reporter cells | H1299 p53-A138V BP100-luciferase reporter, luminescence, 24 h | Potency, µM (doses to about 92.2 µM), for inactives: top-dose activity change, positive = activation, most hits filed as activators | 320,000 tested, 0.063% active | AID 504706; note: % of control where 0% means no effect; nearly all actives have a fitted effect of over 45% in size
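p53-null H1299 cells stably carrying temperature-sensitive p53-A138V and a BP100-luciferase reporter were pinned with compounds (4-point, 1:5 series) and held 24 hrs at 37 deg C. Luminescence was read 10 min after detection reagent.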
SW480 rereplic: induces DNA re-replication in SW480 colon adenocarcinoma cells; SW480 DNA re-replication, Hoechst DNA content imaging, 48 h; Potency, µM (doses to about 46.1 µM), without a hit: at the highest dose re-replication activation, actives largely listed as activators; 340,000 tested, 1.8% active; AID 624297; note: % of control where 0% means no effect; nearly all actives have a fitted effect of over 55% in size
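First, 250 cells per well were seeded. Next, compound or vehicle (23 nL) was pinned in, plates sat 48 hr at 37 C. Finally Hoechst was added for 40 min before fluorescence scanning.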
ELG1 repair inh: blocks ELG1-dependent DNA repair in HEK293T cells | AID 504467 | Potency, µM (series often up to 46.1 µM), for inactives: at the highest dose activity change, negative = inhibition, actives largely listed as inhibitors | 330,000 tested, 2.3% active | HEK293T ELG1-luciferase reporter, luminescence, 16 h; DNA damage induced by 5-fluorouridine; note: % is set by controls: 0 for no effect and ±100 for the full control effect; nearly all actives have a fitted effect of over 55% in size
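Overnight (16 hr) co-exposure of 2,000 cells/well to 5-fluorouridine and compound at 37 °C preceded detection. Luciferase was quantified via ONE-Glo luminescence; loss of signal denotes inhibition.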
A-T KAP1 phos: potential ataxia-telangiectasia treatments restoring KAP-1 phosphorylation; Potency, µM (titrated, usually from 57.5 µM), without a hit: top-dose activation, most hits filed as activators; 320,000 tested, 0.19% active; F2112 A-T fibroblasts, KAP-1 phosphorylation AlphaLISA; neocarzinostatin DNA damage 30 min before lysis; note: % of control where 0% means no effect; nearly all actives have a fitted effect of over 45% in size
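ATM-like activity read as KAP-1 phosphorylation via AlphaLISA donor/acceptor antibody pairs after lysis and 6 hr at 25C. Cells were ATM-null patient fibroblasts (F2112, hTERT), dosed 60 min, then exposed to the DSB inducer NCS for 30 min.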
* hit, by the source's call; ? = inconclusive; · = not tested or not shown; [ ] = remark or other dose. Calls come from the whole dose curve; as a rule, active = well fitted curve in the direction sought with a large enough effect; inconclusive = small, poorly fitted or top-dose-only effect, or another doubt; inactive = no such curve, though single readings can be large; an effect the other way counts as inactive or inconclusive. Potency is the fitted concentration of half-maximal effect.

SMILES	MCF10A rereplic	ELG1 genotoxic	p53 reactivation	SW480 rereplic	ELG1 repair inh	A-T KAP1 phos
COc1cccc(-c2ccc3ncnc(NCc4cccc(C)c4)c3c2)c1	?	-10%	-16%	-13%	16µM*	-14%
CCOC(=O)C1(Cc2ccccc2C)CCCN(C(=O)c2ccccn2)C1 (configuration not stated)	-5%	-3%	6%	0%	?	3%[11.5 µM]
Cc1ccc(-c2cc(=O)c3cc(C)ccc3[nH]2)cc1	?	?	22µM*	21µM*	?	9%
O=C(CSc1nnc(-c2cccnc2)o1)Nc1cccc(F)c1	0%	?	15%	3.3µM*	?	4%
COc1ccccc1C(=O)O/N=C(\N)c1ccccn1	-2%	?	-4%	-7%	?	11%
O=C(Nc1ccc(N2CCOCC2)c(Cl)c1)c1cccnc1Cl	-14%	1%	8%	-3%	4%	3%
O=C(C1CCN(S(=O)(=O)c2cccc3cccnc23)CC1)N1CC=C(c2ccccc2)CC1	·	-13%	-2%	·	23µM*	7%
O=C1[C@H](c2ccccc2)[C@@H](c2ccccc2)N1c1ccncc1	12%	2%	-4%	5%	-5%	9%
COc1ccc(CNc2ncnc3cc(OC)c(OC)cc23)cc1	-11%	-8%	-24%	0%	-12%	-1%
CCOc1ccc(-c2c(C(=O)N/N=C(\C)c3cccnc3)nnn2-c2nonc2N)cc1	-4%	?	13%	-18%	?	1%
CC(=O)NCCc1nc2cc(NC(=O)c3ccc(F)cc3)ccc2n1C	-17%	?	29%	-3%	?	-5%
Cn1c(=O)c2c(nc(N3CCN(Cc4ccccc4)CC3)n2CCSc2ncccn2)n(C)c1=O	·	10%	1%	·	5.2µM*	-10%
O=[N+]([O-])c1cccnc1NCCc1c[nH]c2ccccc12	4%	13µM*	25%	0%	?	1%
CCCc1cc(C(=O)Nc2ccc(C(=O)c3ccc(C)cc3)cc2)n(C)n1	18µM*	-16%	-3%	82%	?	6%
Cc1ccc(NC(=O)COc2ccc(N(C)S(=O)(=O)c3ccc(F)cc3)cc2)cc1	2%	-6%	-1%	-4%	?	-3%
CCOC(=O)c1cccc(C(=O)Oc2ccccc2)n1	21µM*	3%	0%	0%	0%	4%
O=C(C1CC(=O)N(c2ccc3c(c2)OCCO3)C1)N1CCN(S(=O)(=O)c2ccccc2F)CC1 (configuration not stated)	0%	·	·	-6%	·	·
CCOC(=O)C(C#N)=CN1CCNc2ccccc21	-2%	·	·	2%	·	·
Cc1cc(C)cc(NC(=O)c2cc(C)n(Cc3cccs3)c2C)c1	18µM*	?	11%	?	?	-4%
CC(C)(CNC(=O)c1cccc(S(=O)(=O)Nc2ccc(Br)cc2)c1)N1CCOCC1	?	-10%	-3%	-3%	?	-3%
CCOC(=O)C1(Cc2cccc(Cl)c2)CCCN(C(=O)c2ccco2)C1 (configuration not stated)	?	0%	?	29%	?	0%
CC(C)c1cc(C(=O)NC2CCCc3c2cnn3-c2ccccc2F)no1 (configuration not stated)	-1%	-1%	11%	2%	?	1%
O=C(Nc1nc2ccccc2s1)c1ccc([N+](=O)[O-])o1	21µM*	7%	?	16µM*	?	-6%
COc1ccc(-n2cccc2/C=C/[N+](=O)[O-])cc1	15µM*	-11%	-17%	23µM*	23µM*	22%
CCNCc1cc(Cl)c(OCc2ccccc2)c(OCC)c1	-10%	-2%	-2%	1%	?	-1%
SMILES	MCF10A rereplic	ELG1 genotoxic	p53 reactivation	SW480 rereplic	ELG1 repair inh	A-T KAP1 phos
Cc1ccc(NC2=CC(=O)CC(c3ccccc3)C2)cc1 (configuration not stated)	8.2µM*	1%	-10%	21µM*	?	-6%
COc1cc(OC)c2c(-c3cccc(-c4ccc(CO)cc4)c3)cc(=O)oc2c1	?	?	4%	0.73µM*	?	11%
Cc1ccnc(SCCn2c(N3CCN(Cc4ccccc4)CC3)nc3c2c(=O)[nH]c(=O)n3C)n1	2%	-6%	0%	-7%	9.2µM*	16%
CCNC(=S)N(CCO)Cc1cc2cc3c(cc2[nH]c1=O)OCO3	-6%	4%	·	-5%	21%	-8%
COc1ccc(NS(=O)(=O)c2cc(C(=O)N(C)CCc3ccccn3)ccc2Cl)cc1	11%	·	·	117%	·	·
CCOc1ccccc1NC(=O)c1nc(S(=O)(=O)Cc2ccccc2)ncc1Cl	4.1µM*	-21%	-25%	27%	?	-3%
CCCc1cc(C(=O)Nc2cccc(C(C)=O)c2)no1	-4%	?	?	-3%	?	0%
CCCOc1ccc(C(F)(F)F)cc1NC(=O)CCc1c(C)noc1C	?	-4%	-3%	?	-30%	13%
CC1CCN(C(=O)c2cc(-c3ccco3)on2)CC1	2%	16µM*	21%	1%	?	4%
O=C(CS(=O)c1ccc(C(F)(F)F)cc1[N+](=O)[O-])Oc1ccccc1 (configuration not stated)	7.3µM*	-31%	-7%	?	?	·
CC(C)CC(=O)Nc1nc2ccc(S(=O)(=O)N3CCOCC3)cc2s1	?	-2%	-6%	18µM*	?	-1%
